# According to PubChem BioAssay (NCATS):
# “And” between values parts separate entries of the source, which are not always exact repeats. Equal values may be shown once. Results filed as inconclusive are left out. Where a call stands in place of a potency, no number is given. The source made the active and inactive calls. Unless noted, calls follow the shape of the full dose curve.
# What was measured:
# [1] = molecular target: Glucocorticoid receptor (Homo sapiens) (UniProt P04150); assay: qHTS assay for small molecule agonists of glucocorticoid receptor signaling (AID 588532; active = well fitted curve in the direction sought with a large enough effect in the signal ratio, with a control signal flat; the % refers to the signal ratio); details: HeLa MMTV-bla, beta-lactamase ratio, agonist, 18 h; stronger effect = higher value; percent of dexamethasone control, DMSO zero
# Chain of Glucocorticoid receptor (Homo sapiens) (P04150 whole entry, looked up): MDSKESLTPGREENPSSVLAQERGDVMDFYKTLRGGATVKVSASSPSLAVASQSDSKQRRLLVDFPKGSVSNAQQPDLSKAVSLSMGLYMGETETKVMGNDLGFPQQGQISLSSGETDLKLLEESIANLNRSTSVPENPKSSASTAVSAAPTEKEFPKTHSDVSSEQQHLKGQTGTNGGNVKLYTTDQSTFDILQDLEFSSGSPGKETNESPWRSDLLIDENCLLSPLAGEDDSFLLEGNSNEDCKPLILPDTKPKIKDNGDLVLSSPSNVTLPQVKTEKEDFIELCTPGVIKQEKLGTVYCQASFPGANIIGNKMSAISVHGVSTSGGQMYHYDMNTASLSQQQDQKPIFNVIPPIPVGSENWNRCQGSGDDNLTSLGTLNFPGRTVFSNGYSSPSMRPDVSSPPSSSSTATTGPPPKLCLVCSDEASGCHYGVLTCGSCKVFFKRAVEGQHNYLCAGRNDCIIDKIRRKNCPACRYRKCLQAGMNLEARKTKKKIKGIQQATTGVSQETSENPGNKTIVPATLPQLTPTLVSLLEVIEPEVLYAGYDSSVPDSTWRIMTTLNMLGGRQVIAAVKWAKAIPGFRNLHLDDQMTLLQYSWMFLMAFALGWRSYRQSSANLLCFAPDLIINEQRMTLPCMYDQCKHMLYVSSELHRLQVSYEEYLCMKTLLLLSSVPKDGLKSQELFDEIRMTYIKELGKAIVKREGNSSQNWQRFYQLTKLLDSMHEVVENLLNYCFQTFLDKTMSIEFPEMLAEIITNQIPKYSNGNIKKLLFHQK
# Summary of the method: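 Cells were plated and rested 3-5 h at 37 C, compounds were added in titration and incubated 18 h, then CCF4 substrate was loaded for 2 h at RT before reading blue/green fluorescence. EC50 came from Hill-equation fitting.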
# [2] = molecular target: Thyroid hormone receptor beta (Homo sapiens) (UniProt P10828); assay: qHTS assay for small molecule agonists of thyroid hormone receptor beta signaling (AID 588545); details: TR-UAS-bla GripTite HEK 293, beta-lactamase ratio, agonist mode, 18 h, percent of T3 response, DMSO as zero; series mostly up to 76.7 µM
# Chain of Thyroid hormone receptor beta (Homo sapiens) (P10828 whole entry, looked up): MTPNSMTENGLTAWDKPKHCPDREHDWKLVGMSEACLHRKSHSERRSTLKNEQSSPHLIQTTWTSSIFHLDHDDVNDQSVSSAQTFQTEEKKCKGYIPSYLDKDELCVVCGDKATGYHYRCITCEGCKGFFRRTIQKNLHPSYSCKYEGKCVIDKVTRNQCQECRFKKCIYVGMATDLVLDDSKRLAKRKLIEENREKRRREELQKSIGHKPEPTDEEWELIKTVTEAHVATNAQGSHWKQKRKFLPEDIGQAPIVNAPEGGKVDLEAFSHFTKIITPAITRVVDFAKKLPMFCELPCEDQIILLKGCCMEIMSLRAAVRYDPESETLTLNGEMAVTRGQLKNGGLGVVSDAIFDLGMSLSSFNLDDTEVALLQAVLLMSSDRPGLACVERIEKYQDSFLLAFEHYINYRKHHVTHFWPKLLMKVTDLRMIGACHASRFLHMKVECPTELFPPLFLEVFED
# Summary of the method: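 Agonist-mode beta-lactamase reporter assay, HEK 293 cells, 2% charcoal/dextran FBS; cells plated 4 hrs, compound 18 hrs at 37 C, CCF4 2 hrs RT. Normalized to 10 nM T3 (100%) and DMSO (0%); Hill fit gives EC50, efficacy.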
# [3] = molecular target: Thyroid hormone receptor beta (Homo sapiens) (UniProt P10828); assay: qHTS assay for small molecule antagonists of thyroid hormone receptor beta signaling (AID 588547; active = well fitted inhibition curve with a large enough effect in the signal ratio, with a control signal flat, not every such curve was filed as active; the % refers to the signal ratio;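 also: cells stimulated with 0.4 nM T3 agonist during compound exposure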); details: TR-UAS-bla HEK293, beta-lactamase ratio, antagonist mode, 18 h
# Summary of the method: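 TR-UAS-bla GripTite HEK293 cells in 2% charcoal/dextran FBS medium; compounds 0.59 nM to 92 uM with T3 at 0.4nM final, 18 h at 37 C. Beta-lactamase read by CCF4 fluorescence (460/530 nm); Hill fits gave IC50 and efficacy.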
# [4] = molecular target: Voltage-gated inwardly rectifying potassium channel KCNH2 (Homo sapiens) (UniProt Q12809); assay: qHTS Assay for Small Molecule Inhibitors of the Human hERG Channel Activity (AID 588834; active = well fitted curve in the direction sought with a large enough effect; an effect the other way counts as inactive or inconclusive;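 also: top concentration of the series differs between compounds; lower thallium flux fluorescence means stronger hERG block; nearly all actives have a fitted effect of over 50% in size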); details: U2OS BacMam hERG, FluxOR thallium flux fluorescence; series mostly up to 46.1 µM
# Summary of the method: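 Concentration-response qHTS measuring drop in thallium-sensitive dye signal. U2OS cells carrying BacMam hERG; compound exposure ~10 min, then stimulation buffer and 2 min read at 1 sec intervals.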
# [5] = molecular target: Luciferin 4-monooxygenase (Photinus pyralis) (UniProt P08659); assay: Biochemical firefly luciferase enzyme assay for NPC (AID 624030; active = well fitted curve in the direction sought with a large enough effect; an effect the other way counts as inactive or inconclusive;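 also: purified P. pyralis luciferase at 10 nM with luciferin and ATP substrate; nearly all actives have a fitted effect of over 70% in size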); details: purified P. pyralis luciferase, luminescence, 5 min; series mostly up to 58.6 µM
# Chain of Luciferin 4-monooxygenase (Photinus pyralis) (P08659 whole entry, looked up): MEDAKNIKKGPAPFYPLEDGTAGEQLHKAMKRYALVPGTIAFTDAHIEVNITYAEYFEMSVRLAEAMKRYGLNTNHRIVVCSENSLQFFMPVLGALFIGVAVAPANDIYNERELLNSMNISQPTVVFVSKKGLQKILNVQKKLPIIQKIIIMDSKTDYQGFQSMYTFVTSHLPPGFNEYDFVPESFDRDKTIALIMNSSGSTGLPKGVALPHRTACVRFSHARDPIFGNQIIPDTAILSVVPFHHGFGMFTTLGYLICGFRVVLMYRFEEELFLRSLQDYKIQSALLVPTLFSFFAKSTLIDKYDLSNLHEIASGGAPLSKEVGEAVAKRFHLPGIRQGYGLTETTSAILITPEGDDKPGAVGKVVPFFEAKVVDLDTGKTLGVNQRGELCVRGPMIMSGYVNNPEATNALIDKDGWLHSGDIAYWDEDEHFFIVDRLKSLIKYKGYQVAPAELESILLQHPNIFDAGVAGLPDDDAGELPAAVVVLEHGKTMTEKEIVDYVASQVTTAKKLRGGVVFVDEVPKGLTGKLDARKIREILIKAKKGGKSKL
# Summary of the method: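 Purified P. pyralis luciferase at 10 nM in 50 mM Tris Acetate (final), luminescence read within 5 minutes of enzyme addition to compounds. Activity normalised to PTC124 versus DMSO; concentration-response curves classed by r2, magnitude and activity.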
# [6] = S16 Schwann cell viability assay (CellTiter-Glo assay) (AID 624031; active = well fitted curve in the direction sought with a large enough effect; an effect the other way counts as inactive or inconclusive;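 also: native untransfected S16 rat Schwann cells; cellular ATP luminescence as a viability measure; nearly all actives have a fitted effect of over 70% in size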); details: S16 rat Schwann cells viability, 24 h; series mostly up to 57.5 µM
# Summary of the method: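 Rat S16 Schwann cells without reporter constructs received compound or DMSO for 24 h at 37 °C under 5% CO2. Cellular ATP was then quantified by CellTiter-Glo luminescence, with vehicle wells defined as 0% activity and cell-free wells as reference.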
# [7] = S16 Schwann cell PMP22 intronic element firefly luciferase assay (AID 624032; active = well fitted curve in the direction sought with a large enough effect; an effect the other way counts as inactive or inconclusive; also: nearly all actives have a fitted effect of over 30% in size; also: potency is read from the fitted curve at half-maximal effect); details: S16 rat Schwann cells, PMP22 element FLuc, 24 h; series mostly up to 57.5 µM
# Summary of the method: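 Rat S16 Schwann cells stably carrying firefly luciferase driven by a PMP22 intronic element, in 10% FBS, treated 24 h at 37 C. ONE-Glo luminescence normalized to PTC124 control and DMSO (0%); curves classed by r2, magnitude and activity.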
# [8] = molecular target: Glucocorticoid receptor (Homo sapiens) (UniProt P04150); assay: qHTS assay for small molecule antagonists of glucocorticoid receptor signaling (AID 588533; active = well fitted inhibition curve with a large enough effect in the signal ratio, with a control signal flat, not every such curve was filed as active; the % refers to the signal ratio; also: potency is read from the fitted curve at half-maximal effect); details: HeLa MMTV-bla, GRE beta-lactamase ratio, antagonist mode, 18 h; series mostly up to 76.8 µM
# Summary of the method: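 Antagonist-mode qHTS: compound titrations added to GRE-bla HeLa cells, then dexamethasone 2 nM final; 18 h, 37 C. CCF4 FRET fluorescence normalized to dexamethasone and DMSO; IC50 from Hill fit.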
# [9] = molecular target: Peroxisome proliferator-activated receptor delta (Homo sapiens) (UniProt Q03181); assay: qHTS assay for small molecule agonists of peroxisome proliferator-activated receptor delta signaling (AID 588534); details: HEK293T PPARdelta-UAS-bla, beta-lactamase ratio, 18 h; series mostly up to 76.7 µM
# Chain of Peroxisome proliferator-activated receptor delta (Homo sapiens) (Q03181 whole entry, looked up): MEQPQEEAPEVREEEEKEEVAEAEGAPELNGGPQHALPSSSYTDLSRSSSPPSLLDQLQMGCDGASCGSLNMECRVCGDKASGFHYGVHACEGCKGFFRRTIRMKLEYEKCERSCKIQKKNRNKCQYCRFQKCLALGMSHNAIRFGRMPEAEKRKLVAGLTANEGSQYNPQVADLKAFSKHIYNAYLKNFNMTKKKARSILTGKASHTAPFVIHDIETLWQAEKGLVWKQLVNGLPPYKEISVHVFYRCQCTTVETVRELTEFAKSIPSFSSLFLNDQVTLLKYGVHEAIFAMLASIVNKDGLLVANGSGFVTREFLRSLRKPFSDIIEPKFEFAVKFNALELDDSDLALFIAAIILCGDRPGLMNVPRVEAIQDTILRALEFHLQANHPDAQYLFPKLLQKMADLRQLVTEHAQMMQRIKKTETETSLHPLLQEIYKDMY
# Summary of the method: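 Cells carrying a PPAR-delta beta-lactamase reporter were treated with compounds for 18 h at 37 °C in agonist mode. CCF4 fluorescence was read after 2 h; EC50 and efficacy from Hill fits.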
# [10] = molecular target: Bile acid receptor (Homo sapiens) (UniProt Q96RI1); assay: qHTS assay for small molecule antagonists of farnesoid X receptor signaling (AID 588526); details: HEK293T FXR-UAS-bla, beta-lactamase ratio, antagonist mode; series mostly up to 76.7 µM
# Chain of Bile acid receptor (Homo sapiens) (Q96RI1 whole entry, looked up): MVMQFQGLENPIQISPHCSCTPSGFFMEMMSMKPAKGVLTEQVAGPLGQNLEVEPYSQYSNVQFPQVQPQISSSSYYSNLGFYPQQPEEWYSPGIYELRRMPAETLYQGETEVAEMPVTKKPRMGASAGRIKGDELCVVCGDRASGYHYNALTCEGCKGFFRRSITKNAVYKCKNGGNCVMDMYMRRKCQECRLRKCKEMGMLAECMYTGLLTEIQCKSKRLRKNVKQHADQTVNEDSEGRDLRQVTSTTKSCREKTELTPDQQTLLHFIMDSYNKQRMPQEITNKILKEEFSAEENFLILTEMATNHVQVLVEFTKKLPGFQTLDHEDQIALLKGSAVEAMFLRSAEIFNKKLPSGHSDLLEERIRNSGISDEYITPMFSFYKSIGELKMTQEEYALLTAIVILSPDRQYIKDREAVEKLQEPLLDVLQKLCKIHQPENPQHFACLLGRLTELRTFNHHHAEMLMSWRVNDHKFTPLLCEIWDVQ
# Summary of the method: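 Antagonist mode: titrated compounds tested against chenodeoxycholic acid stimulation (normalized to 50 uM CDCA and DMSO) in GeneBLAzer HEK293T cells for 16 h. Beta-lactamase read by CCF4 fluorescence; IC50 from Hill fits.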
# [11] = qHTS assay for small molecule antagonists of peroxisome proliferator-activated receptor delta signaling (AID 588535; active = well fitted inhibition curve with a large enough effect in the signal ratio, with a control signal flat, not every such curve was filed as active; the % refers to the signal ratio; also: potency is read from the fitted curve at half-maximal effect;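 as to max response: cells co-treated with a PPAR-delta agonist as stimulator during compound exposure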); details: HEK293T PPARd-UAS-bla, beta-lactamase FRET ratio, 18 h; 460 nm channel
# Summary of the method: (§1)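 Antagonist-mode beta-lactamase reporter (GeneBLAzer PPAR-delta-UAS-bla) in HEK293T cells, 2% charcoal/dextran FBS, 4000 cells/well. Compound titrations, 18 h at 37 C; CCF4 ratio read, IC50 and efficacy from Hill fits.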
# [12] = molecular target: Peroxisome proliferator-activated receptor delta (Homo sapiens) (UniProt Q03181); assay: as above; details: HEK293T PPARd-UAS-bla, beta-lactamase FRET ratio, 18 h; series mostly up to 76.7 µM
# Summary of the method: as §1
# [13] = molecular target: Peroxisome proliferator-activated receptor gamma (Homo sapiens) (UniProt P37231); assay: qHTS assay for small molecule agonists of peroxisome proliferator-activated receptor gamma signaling (AID 588536; active = well fitted curve in the direction sought with a large enough effect in the signal ratio, with a control signal flat, not every such curve was filed as active; the % refers to the signal ratio); details: HEK293 PPARg-UAS-bla, beta-lactamase ratio, 16 h, percent of rosiglitazone response, DMSO as zero; series mostly up to 76.7 µM
# Chain of Peroxisome proliferator-activated receptor gamma (Homo sapiens) (P37231 whole entry, looked up): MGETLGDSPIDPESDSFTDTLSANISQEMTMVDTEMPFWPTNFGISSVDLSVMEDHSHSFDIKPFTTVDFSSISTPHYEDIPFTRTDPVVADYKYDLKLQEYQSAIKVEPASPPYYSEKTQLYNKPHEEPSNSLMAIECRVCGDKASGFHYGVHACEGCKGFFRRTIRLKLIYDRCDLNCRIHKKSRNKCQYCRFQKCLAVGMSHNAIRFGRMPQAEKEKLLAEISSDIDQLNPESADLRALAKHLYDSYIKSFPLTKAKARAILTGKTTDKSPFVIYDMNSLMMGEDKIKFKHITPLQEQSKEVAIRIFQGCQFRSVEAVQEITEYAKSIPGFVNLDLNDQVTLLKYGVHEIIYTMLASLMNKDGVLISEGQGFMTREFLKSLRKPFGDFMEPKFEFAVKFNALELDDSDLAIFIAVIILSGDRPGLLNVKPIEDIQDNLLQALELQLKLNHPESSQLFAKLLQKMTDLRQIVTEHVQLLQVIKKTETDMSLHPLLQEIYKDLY
# Summary of the method: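 Ratiometric blue/green fluorescence (405 nm excitation; 460 and 530 nm emission) from CCF4-loaded HEK293 reporter cells serves as signal. Exposure to test compounds lasts 16 h at 37 C in medium containing 1% charcoal/dextran-treated serum.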
# [14] = qHTS assay for small molecule agonists of retinoid X receptor alpha signaling (AID 588544); details: HEK293T RXRa-UAS-bla, beta-lactamase reporter, 18 h; 530 nm emission
# [15] = molecular target: Retinoic acid receptor RXR-alpha (Homo sapiens) (UniProt P19793); assay: as above; details: HEK293T RXRa-UAS-bla, beta-lactamase reporter, 18 h; series mostly up to 76.7 µM
# Chain of Retinoic acid receptor RXR-alpha (Homo sapiens) (P19793 whole entry, looked up): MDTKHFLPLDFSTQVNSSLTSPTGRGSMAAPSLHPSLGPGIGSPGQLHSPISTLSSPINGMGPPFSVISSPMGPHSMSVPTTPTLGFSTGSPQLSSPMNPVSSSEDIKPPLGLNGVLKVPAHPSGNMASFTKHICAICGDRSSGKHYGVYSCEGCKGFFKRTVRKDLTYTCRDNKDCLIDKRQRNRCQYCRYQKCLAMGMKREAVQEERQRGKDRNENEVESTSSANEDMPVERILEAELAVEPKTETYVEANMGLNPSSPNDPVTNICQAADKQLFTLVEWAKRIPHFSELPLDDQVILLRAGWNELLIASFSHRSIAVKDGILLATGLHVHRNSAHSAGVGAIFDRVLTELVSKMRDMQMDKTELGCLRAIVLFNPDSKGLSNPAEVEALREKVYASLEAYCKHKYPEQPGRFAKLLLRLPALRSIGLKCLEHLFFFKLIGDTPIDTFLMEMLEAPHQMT
# [16] = molecular target: Peroxisome proliferator-activated receptor gamma (Homo sapiens) (UniProt P37231); assay: qHTS assay for small molecule antagonists of peroxisome proliferator-activated receptor gamma signaling (AID 588537; active = well fitted inhibition curve with a large enough effect in the signal ratio, with a control signal flat, not every such curve was filed as active; the % refers to the signal ratio;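 also: reporter cells co-stimulated with 50 nM rosiglitazone agonist during compound treatment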); details: HEK293 PPARg-UAS-bla, beta-lactamase ratio, antagonist mode; series mostly up to 76.8 µM
# Summary of the method: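 PPARγ-UAS-bla HEK293 cells (3000/well) in 1% charcoal/dextran-stripped FBS are treated with compound, then stimulated with 50 nM rosiglitazone for 16 h at 37 °C. Read-out is CCF4 β-lactamase fluorescence after 2 h at RT. IC50 comes from Hill fits normalised to rosiglitazone and DMSO.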
# [17] = molecular target: Vitamin D3 receptor (Homo sapiens) (UniProt P11473); assay: qHTS assay for small molecule antagonists of vitamin D receptor signaling (AID 588541); details: HEK293T VDR-UAS-bla, beta-lactamase ratio, antagonist mode; series mostly up to 76.7 µM;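 also: receptor activated by calcitriol during compound treatment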
# Chain of Vitamin D3 receptor (Homo sapiens) (P11473 whole entry, looked up): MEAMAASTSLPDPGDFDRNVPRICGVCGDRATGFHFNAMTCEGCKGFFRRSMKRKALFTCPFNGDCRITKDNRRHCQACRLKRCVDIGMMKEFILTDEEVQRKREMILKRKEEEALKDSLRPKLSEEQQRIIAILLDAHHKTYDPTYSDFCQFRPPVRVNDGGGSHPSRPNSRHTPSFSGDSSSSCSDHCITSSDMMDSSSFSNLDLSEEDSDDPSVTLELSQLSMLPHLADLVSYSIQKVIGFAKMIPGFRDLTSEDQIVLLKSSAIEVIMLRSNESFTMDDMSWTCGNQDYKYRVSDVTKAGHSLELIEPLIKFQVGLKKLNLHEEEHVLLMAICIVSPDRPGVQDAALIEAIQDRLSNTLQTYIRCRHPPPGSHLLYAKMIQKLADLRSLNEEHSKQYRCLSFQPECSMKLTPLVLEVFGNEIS
# Summary of the method: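 VDR-UAS-bla HEK293T cells in 2% charcoal-stripped FBS were stimulated with 1-alpha,25-dihydroxyvitamin D3 (3 nM final) plus compound for 16 h at 37 C. The beta-lactamase CCF4 readout was normalized to 50 nM agonist and DMSO, and Hill fits gave IC50.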
# [18] = molecular target: Vitamin D3 receptor (Homo sapiens) (UniProt P11473); assay: qHTS assay for small molecule agonists of vitamin D receptor signaling (AID 588543); details: HEK293T VDR-UAS-bla, beta-lactamase ratio, 16 h; series mostly up to 76.8 µM
# Summary of the method: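 β-lactamase reporter, VDR-UAS-bla HEK293T, agonist mode. Cells plated 5 h at 37 °C, compound titration 16 h at 37 °C, CCF4 dye 2 h RT, ratio 460/530 nm. Hill fit → EC50, efficacy vs 50 nM 1α,25-(OH)2D3.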
# [19] = qHTS assay for small molecule antagonists of retinoid X receptor alpha signaling (AID 588546; active = well fitted inhibition curve with a large enough effect in the signal ratio, with a control signal flat, not every such curve was filed as active; the % refers to the signal ratio;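 also: cells stimulated with 9-cis-retinoic acid as agonist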); details: HEK293T RXRa-UAS-bla, beta-lactamase ratio, antagonist mode; measured here: W530 green channel, cytotoxicity proxy
# Summary of the method: (§2)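 Beta-lactamase reporter inhibition, read as CCF4 fluorescence ratio (ex 405, em 460/530 nm) after 2 h at RT. HEK293T UAS-bla cells, 2500/well, were stimulated with 9-cis-RA at 500 or 100 nM final alongside test compound for 18 h at 37 C.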
# [20] = molecular target: Retinoic acid receptor RXR-alpha (Homo sapiens) (UniProt P19793); assay: as above; details: HEK293T RXRa-UAS-bla, beta-lactamase ratio, antagonist mode
# Summary of the method: as §2
compound,measurement,setting,value
N#Cc1nn(-c2c(Cl)cc(C(F)(F)F)cc2Cl)c(N)c1S(=O)C(F)(F)F (stereo not given),activation,[1],-6.58% (inactive)
same,outcome,[2],inactive
same,activity change % (negative = inhibition),[3],-25.5% (inactive)
same,Potency,[4],inactive
same,Potency,[5],inactive
same,Potency,[6],inactive
same,Potency,[7],10.2 µM (active)
COC(=O)C1=C(C)NC(C)=C(C(=O)OC)C1c1ccccc1[N+](=O)[O-],Potency,[8],31.6 µM (active)
same,Potency,[7],18.1 µM (active)
C[C@]12C=CC(=O)C=C1CC[C@H]1[C@@H]3C[C@@H](O)[C@](O)(C(=O)CO)[C@@]3(C)C[C@H](O)[C@@]12F,outcome,[9],inactive
C[C@@H]1C[C@@H]([C@H](O)CC2CC(=O)NC(=O)C2)C(=O)[C@@H](C)C1,Potency,[10],inactive
same,outcome,[9],inactive
same,max response,[11],-115% and -59.6%
same,Potency,[12],316 nM (active) and 199 nM (active)
same,outcome,[13],inactive
same,max response,[14],-10.1%
same,outcome,[15],inactive
same,outcome,[2],inactive
same,activity change % (negative = inhibition),[3],-37.8% (inactive)
same,Potency,[4],inactive
N[C@@H](Cc1c[nH]c2ccc(O)cc12)C(=O)O,outcome,[9],inactive
CCCCC(CC)COC(=O)C(C#N)=C(c1ccccc1)c1ccccc1 (stereo not given),outcome,[9],inactive
CCNc1nc(Cl)nc(NCC)n1,Potency,[10],inactive
same,activation,[1],3.33% (inactive)
same,Potency,[8],inactive
same,outcome,[13],inactive
same,Potency,[16],inactive
same,outcome,[17],inactive
same,outcome,[18],inactive
same,max response,[14],-18.2%
same,outcome,[15],inactive
same,outcome,[2],inactive
same,max response,[19],-7.93%
same,max response,[20],2.68% (inactive)
same,activity change % (negative = inhibition),[3],3.97% (inactive)
same,Potency,[4],inactive
same,Potency,[5],inactive
same,Potency,[6],inactive
same,Potency,[7],inactive
COP(=O)(OC)C(O)C(Cl)(Cl)Cl (stereo not given),activation,[1],3.67% (inactive)
same,outcome,[9],inactive
same,outcome,[18],inactive
same,outcome,[2],inactive
same,Potency,[4],inactive
same,Potency,[5],inactive
same,Potency,[6],inactive
same,Potency,[7],inactive
CC(=O)OC/C=C(C)/C=C/C=C(C)/C=C/C1=C(C)CCCC1(C)C,outcome,[9],inactive
COc1cccc2c1C(=O)c1c(O)c3c(c(O)c1C2=O)C[C@@](O)(C(C)=O)C[C@@H]3O[C@H]1C[C@H](N)[C@H](O)[C@H](C)O1,outcome,[9],inactive
CCOc1ccccc1C(N)=O,outcome,[9],inactive
C[C@H]1C(=O)O[C@@H]2CCN3CC=C(COC(=O)[C@](C)(O)[C@]1(C)O)[C@H]23,Potency,[10],inactive
same,activation,[1],8.93% (inactive)
same,Potency,[8],inactive
same,outcome,[9],inactive
same,outcome,[13],inactive
same,Potency,[16],inactive
same,outcome,[17],inactive
same,outcome,[18],inactive
same,max response,[14],-6.89%
same,outcome,[15],inactive
same,max response,[19],-18.5%
same,max response,[20],-1.01% (inactive)
same,Potency,[4],inactive
same,Potency,[5],inactive
same,Potency,[6],inactive
same,Potency,[7],inactive
C=CCOC(Cn1ccnc1)c1ccc(Cl)cc1Cl (stereo not given),activation,[1],-7.13% (inactive) and -8.27% (inactive)
same,Potency,[8],inactive
same,outcome,[9],inactive
same,max response,[11],-52.6% and -29.4%
same,Potency,[12],inactive
same,outcome,[17],inactive
same,outcome,[18],inactive
same,max response,[14],-17.1% and -12.6%
same,outcome,[15],inactive
same,outcome,[2],inactive
same,max response,[19],-20.1% and -17.9%
same,max response,[20],-20.3% (inactive) and -31.1% (inactive)
same,Potency,[5],inactive
same,Potency,[6],inactive
